Reference: the supplement of paper PMC7411054
Where a name gives a salt, the structure may show the parent alone.

Legend:
Conditions in all cases: treatment time: 24 h
A549-ACTB-RAB5A [1] = assay: lowest phenotypically active concentration; higher = less potent
Procedure, shortened: (§1)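 Fifteen gene-edited A549, HepG2 and WPMY1 reporter lines (BFP segmentation plus GFP and RFP/FusionRed markers) were treated at 0.3, 1, 3 or 9 µM for 24 h, four wells each, then imaged live. Live-cell features per well were normalised to DMSO control wells. Deviation required ≥3 of 4 wells beyond the 95th percentile of DMSO Euclidean distances, and reproducibility required median replicate Pearson correlation above the 95th percentile of non-replicates. Phenotypic activity needed both criteria.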

A549-CANX-COX4 [2] = assay: as above
Procedure, shortened: as §1

A549-GM130-SQSTM1 [3] = assay: as above
Procedure, shortened: as §1

A549-TP53BP1-CLTA [4] = assay: as above
Procedure, shortened: as §1

A549-TUBA1B-RELA [5] = assay: as above
Procedure, shortened: as §1

A549-ACTB-RAB5A [6] = assay: phenotypically active (imaging signature differs from DMSO and reproducible) at any of 0.3-9 uM (binary (1 = active, 0 = inactive)); higher = active
Procedure, shortened: as §1

A549-CANX-COX4 [7] = assay: as above
Procedure, shortened: as §1

A549-GM130-SQSTM1 [8] = assay: as above
Procedure, shortened: as §1

A549-TP53BP1-CLTA [9] = assay: as above
Procedure, shortened: as §1

A549-TUBA1B-RELA [10] = assay: as above
Procedure, shortened: as §1

HepG2-ACTB-RAB5A = assay: as above
Procedure, shortened: as §1

HepG2-CANX-COX4 = assay: as above
Procedure, shortened: as §1

HepG2-GM130-SQSTM1 = assay: as above
Procedure, shortened: as §1

HepG2-TP53BP1-CLTA = assay: as above
Procedure, shortened: as §1

HepG2-TUBA1B-RELA = assay: as above
Procedure, shortened: as §1

WPMY1-ACTB-RAB5A = assay: as above
Procedure, shortened: as §1

WPMY1-CANX-COX4 = assay: as above
Procedure, shortened: as §1

WPMY1-GM130-SQSTM1 = assay: as above
Procedure, shortened: as §1

WPMY1-TP53BP1-CLTA = assay: as above
Procedure, shortened: as §1

WPMY1-TUBA1B-RELA = assay: as above
Procedure, shortened: as §1

COc1cc(C(=O)NC2CCN(C)CC2)c(F)cc1Nc1ncc2c(n1)N(C1CCCC1)CC(F)(F)C(=O)N2C [TAK 960 hydrochloride]
active: phenotypically active (A549-ACTB-RAB5A [6]) 1 | phenotypically active (A549-CANX-COX4 [7]) 1 | phenotypically active (A549-GM130-SQSTM1 [8]) 1 | phenotypically active (A549-TP53BP1-CLTA [9]) 1 | phenotypically active (A549-TUBA1B-RELA [10]) 1 | phenotypically active (HepG2-ACTB-RAB5A) 1 | phenotypically active (HepG2-CANX-COX4) 1 | phenotypically active (HepG2-GM130-SQSTM1) 1 | phenotypically active (HepG2-TP53BP1-CLTA) 1 | phenotypically active (HepG2-TUBA1B-RELA) 1 | phenotypically active (WPMY1-ACTB-RAB5A) 1 | phenotypically active (WPMY1-CANX-COX4) 1 | phenotypically active (WPMY1-GM130-SQSTM1) 1 | phenotypically active (WPMY1-TP53BP1-CLTA) 1 | phenotypically active (WPMY1-TUBA1B-RELA) 1
≤ 0.3 µM: lowest phenotypically active concentration (A549-ACTB-RAB5A [1]) | lowest phenotypically active concentration (A549-CANX-COX4 [2]) | lowest phenotypically active concentration (A549-GM130-SQSTM1 [3]) | lowest phenotypically active concentration (A549-TP53BP1-CLTA [4]) | lowest phenotypically active concentration (A549-TUBA1B-RELA [5])

Cc1cc(Nc2cc(C)c(C#N)c(NC(C)CCCC(C)(C)O)n2)n[nH]1 (stereo not given) [TC-A 2317 hydrochloride]
1 µM: lowest phenotypically active concentration (A549-ACTB-RAB5A [1]) | lowest phenotypically active concentration (A549-CANX-COX4 [2]) | lowest phenotypically active concentration (A549-GM130-SQSTM1 [3]) | lowest phenotypically active concentration (A549-TP53BP1-CLTA [4]) | lowest phenotypically active concentration (A549-TUBA1B-RELA [5])
active: phenotypically active (A549-ACTB-RAB5A [6]) 1 | phenotypically active (A549-CANX-COX4 [7]) 1 | phenotypically active (A549-GM130-SQSTM1 [8]) 1 | phenotypically active (A549-TP53BP1-CLTA [9]) 1 | phenotypically active (A549-TUBA1B-RELA [10]) 1 | phenotypically active (HepG2-ACTB-RAB5A) 1 | phenotypically active (HepG2-CANX-COX4) 1 | phenotypically active (HepG2-GM130-SQSTM1) 1 | phenotypically active (HepG2-TP53BP1-CLTA) 1 | phenotypically active (HepG2-TUBA1B-RELA) 1 | phenotypically active (WPMY1-ACTB-RAB5A) 1 | phenotypically active (WPMY1-CANX-COX4) 1 | phenotypically active (WPMY1-GM130-SQSTM1) 1 | phenotypically active (WPMY1-TP53BP1-CLTA) 1 | phenotypically active (WPMY1-TUBA1B-RELA) 1

O=C(CCCCCCC(=O)Nc1cccnc1)NO [Pyroxamide]
active: phenotypically active (A549-ACTB-RAB5A [6]) 1 | phenotypically active (A549-CANX-COX4 [7]) 1 | phenotypically active (A549-GM130-SQSTM1 [8]) 1 | phenotypically active (A549-TP53BP1-CLTA [9]) 1 | phenotypically active (A549-TUBA1B-RELA [10]) 1 | phenotypically active (HepG2-ACTB-RAB5A) 1 | phenotypically active (HepG2-CANX-COX4) 1 | phenotypically active (HepG2-GM130-SQSTM1) 1 | phenotypically active (HepG2-TP53BP1-CLTA) 1 | phenotypically active (HepG2-TUBA1B-RELA) 1 | phenotypically active (WPMY1-ACTB-RAB5A) 1 | phenotypically active (WPMY1-CANX-COX4) 1 | phenotypically active (WPMY1-GM130-SQSTM1) 1 | phenotypically active (WPMY1-TP53BP1-CLTA) 1 | phenotypically active (WPMY1-TUBA1B-RELA) 1
3 µM: lowest phenotypically active concentration (A549-ACTB-RAB5A [1]) | lowest phenotypically active concentration (A549-CANX-COX4 [2]) | lowest phenotypically active concentration (A549-GM130-SQSTM1 [3])
9 µM: lowest phenotypically active concentration (A549-TP53BP1-CLTA [4]) | lowest phenotypically active concentration (A549-TUBA1B-RELA [5])

C[C@@H](Oc1cc(-n2cnc3ccc(CN4CCN(C)CC4)cc32)sc1C(N)=O)c1ccccc1C(F)(F)F
active: phenotypically active (A549-ACTB-RAB5A [6]) 1 | phenotypically active (A549-CANX-COX4 [7]) 1 | phenotypically active (A549-GM130-SQSTM1 [8]) 1 | phenotypically active (A549-TP53BP1-CLTA [9]) 1 | phenotypically active (A549-TUBA1B-RELA [10]) 1 | phenotypically active (HepG2-ACTB-RAB5A) 1 | phenotypically active (HepG2-CANX-COX4) 1 | phenotypically active (HepG2-GM130-SQSTM1) 1 | phenotypically active (HepG2-TP53BP1-CLTA) 1 | phenotypically active (HepG2-TUBA1B-RELA) 1 | phenotypically active (WPMY1-ACTB-RAB5A) 1 | phenotypically active (WPMY1-CANX-COX4) 1 | phenotypically active (WPMY1-GM130-SQSTM1) 1 | phenotypically active (WPMY1-TP53BP1-CLTA) 1 | phenotypically active (WPMY1-TUBA1B-RELA) 1
≤ 0.3 µM: lowest phenotypically active concentration (A549-ACTB-RAB5A [1]) | lowest phenotypically active concentration (A549-CANX-COX4 [2]) | lowest phenotypically active concentration (A549-GM130-SQSTM1 [3]) | lowest phenotypically active concentration (A549-TP53BP1-CLTA [4]) | lowest phenotypically active concentration (A549-TUBA1B-RELA [5])

Nc1ncnc2c1nc(Cl)n2C1O[C@H](CO)[C@@H](O)[C@H]1O (stereo not given in full) [8-Chloroadenosine]
1 µM: lowest phenotypically active concentration (A549-ACTB-RAB5A [1]) | lowest phenotypically active concentration (A549-CANX-COX4 [2]) | lowest phenotypically active concentration (A549-GM130-SQSTM1 [3]) | lowest phenotypically active concentration (A549-TP53BP1-CLTA [4]) | lowest phenotypically active concentration (A549-TUBA1B-RELA [5])
active: phenotypically active (A549-ACTB-RAB5A [6]) 1 | phenotypically active (A549-CANX-COX4 [7]) 1 | phenotypically active (A549-GM130-SQSTM1 [8]) 1 | phenotypically active (A549-TP53BP1-CLTA [9]) 1 | phenotypically active (A549-TUBA1B-RELA [10]) 1 | phenotypically active (HepG2-ACTB-RAB5A) 1 | phenotypically active (HepG2-CANX-COX4) 1 | phenotypically active (HepG2-GM130-SQSTM1) 1 | phenotypically active (HepG2-TP53BP1-CLTA) 1 | phenotypically active (HepG2-TUBA1B-RELA) 1 | phenotypically active (WPMY1-ACTB-RAB5A) 1 | phenotypically active (WPMY1-CANX-COX4) 1 | phenotypically active (WPMY1-GM130-SQSTM1) 1 | phenotypically active (WPMY1-TP53BP1-CLTA) 1 | phenotypically active (WPMY1-TUBA1B-RELA) 1

COc1cc(N2CCN(C)CC2)ccc1Nc1nccc(-c2cn(C)c3cnccc23)n1
9 µM: lowest phenotypically active concentration (A549-CANX-COX4 [2])
3 µM: lowest phenotypically active concentration (A549-GM130-SQSTM1 [3])
active: phenotypically active (A549-ACTB-RAB5A [6]) 1 | phenotypically active (A549-CANX-COX4 [7]) 1 | phenotypically active (A549-GM130-SQSTM1 [8]) 1 | phenotypically active (A549-TP53BP1-CLTA [9]) 1 | phenotypically active (A549-TUBA1B-RELA [10]) 1 | phenotypically active (HepG2-ACTB-RAB5A) 1 | phenotypically active (HepG2-CANX-COX4) 1 | phenotypically active (HepG2-GM130-SQSTM1) 1 | phenotypically active (HepG2-TP53BP1-CLTA) 1 | phenotypically active (HepG2-TUBA1B-RELA) 1 | phenotypically active (WPMY1-ACTB-RAB5A) 1 | phenotypically active (WPMY1-CANX-COX4) 1 | phenotypically active (WPMY1-GM130-SQSTM1) 1 | phenotypically active (WPMY1-TP53BP1-CLTA) 1 | phenotypically active (WPMY1-TUBA1B-RELA) 1
1 µM: lowest phenotypically active concentration (A549-ACTB-RAB5A [1]) | lowest phenotypically active concentration (A549-TP53BP1-CLTA [4]) | lowest phenotypically active concentration (A549-TUBA1B-RELA [5])
